# Screening data from PubChem BioAssay.
# Rows were chosen to be rich in hits. Some 0.93% of all compounds tested hit in one or more screens of this group.
# 697 NFkB inh = lowers PMA/ionomycin-induced NF-kB signal in 697 B cells; 697 B-cell NF-kB luciferase reporter, 16 h; inhibition, % at 4 µM; 330,000 compounds, 0.33% hits; in the data active means inhibition above about 35%
# F508del corr = correctors of CFTR F508del function in bronchial epithelial cells; 350,000 compounds, 0.36% hits; CFBE cells, YFP halide quenching; stimulated with forskolin plus potentiator P3; % fluorescence drop versus neutral controls; activity (quench increase), % at 7.58 µM;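 active means mean added fluorescence quench of at least 8% versus neutral control, with both replicates also reaching 8%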;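 further: cells transiently co-express mutant CFTR-F508del with the halide-sensitive YFP; corrector assay measuring rescue of mutant channel to the surface after 24 h compound exposure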
# HIF act = HIF pathway transcriptional activation; U2OS HRE-luciferase reporter, luminescence; normalized: DMSO 0%, desferrioxamine 100%; activation, % at 7.5 µM (by protocol); 300,000 compounds, 0.32% hits;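 active means mean activation of at least 10% of the iron chelator positive control signal, with at least half of replicates also reaching 10%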
# Jurkat NFkB inh = inhibitors of the PMA/ionomycin-induced NF-kB reporter in Jurkat cells | inhibition, % at 4 µM | 330,000 compounds, 0.53% hits | PMA/ionomycin-induced NF-kB luciferase reporter, luminescence; in the data active means inhibition above about 50%
# Jurkat NFkB conf = inhibitors of the PMA/ionomycin-induced NF-kB reporter in Jurkat cells, retest | shares compounds with Jurkat NFkB inh | Jurkat NF-kB luciferase, 16 h | inhibition, % at 4 µM | 2,700 compounds, 27% hits | AID 435020;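 active means inhibition reaching about 45% at 4 µM in either replicate, limit read from the data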
# 697 NFkB conf = lowers PMA/ionomycin-induced NF-kB signal in 697 B cells | shares compounds with 697 NFkB inh | 697 B-cell NF-kB luciferase, 16 h | inhibition, % at 4 µM | 2,000 compounds, 35% hits | AID 449746; in the data active means inhibition mostly above about 28%, no sharp cut-off; inactive means mostly below about 22%
# Numbers stand for hits; - = inactive; . = not tested or not shown.
SMILES,697 NFkB inh,F508del corr,HIF act,Jurkat NFkB inh,Jurkat NFkB conf,697 NFkB conf
CN(C)C(=O)C[C@H]1CC[C@@H](NC(=O)NC2CCCC2)[C@@H](CO)O1,.,-,.,.,.,.
CC(C)Cc1nnc(NC(=O)c2ccc3c(c2)OCCO3)s1,-,-,.,-,.,-
O=C(C[C@H]1CC[C@@H]2[C@H](COC[C@H](O)CN2C(=O)Nc2ccc(Cl)c(Cl)c2)O1)NCc1ccccc1,.,-,.,.,.,.
Cc1ccc(-c2nc3cc(N)ccc3o2)cc1,-,.,-,-,-,-
COc1cccc(NC(=O)Nc2nc(-c3ccc(OC)c(OC)c3)cs2)c1,56,-,-,90,-,-
CC1=NOC(=O)/C1=C/c1ccc(N(C)C)cc1,-,.,-,-,.,.
Cc1ccc(Nc2nc(-c3ccccc3)cs2)nc1,-,-,-,-,-,-
COc1cc(NS(C)(=O)=O)ccc1Nc1c2ccccc2nc2ccccc12,-,-,.,72,82,-
CC1Oc2ccccc2C=C1/C=N/Nc1ccc(C(=O)O)cc1 (stereo not drawn),-,-,-,-,.,-
Cc1ccc2cc3cc(C(=O)N4CCCCC4C)oc3nc2c1 (stereo not drawn),-,.,-,-,-,-
c1ccc(-c2csc(Nc3ccc4c(c3)OCCO4)n2)cc1,-,.,-,-,-,-
CCCCCCCn1ccc(=N)cc1,89,.,-,66,74,83
NC(=S)c1ncc(C(F)(F)F)cc1Cl,-,-,-,-,.,.
COC(=O)C1CCN(C(=O)c2oc3c(Cl)cc(C)cc3c2C)CC1,-,-,-,-,.,-
COc1ccccc1C(=O)NCCC(=O)NCCOc1ccccc1,-,-,-,-,.,.
O=C(O)CSCC(=O)Nc1ccc(C2CCCCC2)cc1,90,.,-,63,78,83
C/C(=N\Nc1cccc2cccnc12)c1ccccn1,-,-,-,-,-,-
Cc1ccc(S(=O)(=O)Nc2cccc3c2O[C@@H](CN(C)C(=O)Nc2ccc4c(c2)OCO4)[C@@H](C)CN([C@H](C)CO)C3=O)cc1,.,-,.,.,.,.
COc1ccc(C(=O)CCC(=O)NCCc2c[nH]c3ccccc23)cc1OC,-,-,-,-,.,.
CCCC#Cc1cnc2c(c1)C(=O)N([C@@H](C)CO)C[C@H](C)[C@H](CN(C)C(=O)Nc1ccc(OC)cc1)O2,.,-,.,.,.,.
O=C(C[C@H]1C[C@H]2c3cc(NC(=O)c4cccnc4)ccc3O[C@H]2[C@@H](CO)O1)NCCN1CCCCC1,.,-,.,.,.,.
CC(C)OC(=O)c1sc2nc(-c3ccccc3)ccc2c1N,-,-,-,-,-,-
Cc1ccc(Nc2nc(-c3cccnc3)cs2)cc1C,-,-,-,-,-,-
N#Cc1cc2cc3c(cc2nc1SCC(=O)N1CCCC1)OCCO3,-,.,-,-,-,.
CC(C)c1ccc2oc(-c3ccc(N)cc3)nc2c1,-,.,-,-,-,-
SMILES,697 NFkB inh,F508del corr,HIF act,Jurkat NFkB inh,Jurkat NFkB conf,697 NFkB conf
O=C(c1cccs1)c1ccc(-c2cccs2)s1,-,.,-,-,-,-
O=C(Nc1ccc(Cl)c(Cl)c1)c1ccc2c(c1)OCO2,-,-,-,-,-,-
COc1cc(NC(=S)NC(=O)c2ccc(C(C)(C)C)cc2)ccc1NC(=O)c1cccs1,-,-,-,-,.,-
Cc1nn(-c2ccccc2)c(Cl)c1/C=N/Nc1nc2ccccc2[nH]1,-,.,-,-,-,-
COc1ccc2c3c(n(C)c2c1)[C@@H](CO)N(C(=O)Nc1ccc(F)cc1)CC31CCN(Cc2cccnc2)CC1,.,-,.,.,.,.
Cc1cc(C)nc(Nc2nc(-c3ccccc3)cs2)n1,-,-,-,-,-,-
CC(C)Cn1c(N)c(C(=O)CSc2ccc3c(c2)OCCO3)c(=O)n(C)c1=O,39,.,-,54,-,-
C=CCn1c(C)cc(C(=O)CN2C(=O)c3ccccc3S2(=O)=O)c1C,66,.,.,89,49,45
Cc1nc(N)sc1-c1csc(N(C)c2ccc(O)cc2)n1,-,-,-,-,.,.
Cc1ccc2[nH]c3c(c2c1)CCCC3NC(=O)CCl (stereo not drawn),-,.,-,97,95,-
COC(=O)c1c(-c2ccccc2)csc1NC(=O)c1ccco1,-,.,-,-,-,.
C#CC(=O)N(c1cccc(OC)c1)C(C(=O)NC1CCCC1)c1cccs1 (stereo not drawn),103,-,-,99,94,100
COc1cccc(NC(=O)Nc2cccc(C(=O)O)c2)c1,57,-,-,70,50,58
CSc1nccc(N/N=C/c2ccccc2)n1,-,-,-,-,-,.
CCNC(=S)NNC(=O)c1ccccn1,-,.,-,-,.,.
CC(=O)Nc1cccc(C(=O)/C=C/c2ccc(/C=C/C(=O)c3cccc(NC(C)=O)c3)cc2)c1,-,-,-,-,.,-
CC(C)(C)c1ccc2c(c1)C(=O)c1ccccc1C2=O,-,.,-,-,-,-
Cc1ccc(-n2nc3ccc(NC(=O)C(C)C)cc3n2)cc1,-,-,-,-,-,-
CCCCCCCCCn1ccc(=N)cc1,45,-,-,92,77,58
O=C(Nc1ccc(SC(F)(F)F)cc1)c1ccccn1,-,-,-,-,-,-
C#CC(=O)N(c1ccc(OC)c(OC)c1)C(C(=O)NC1CCCC1)c1cccs1 (stereo not drawn),101,-,-,100,85,102
COc1ccc2cc(-c3ccccc3)ncc2c1,-,-,-,-,-,-
Cc1ccc(-c2nc3cc(C)ccc3o2)cc1,-,.,-,-,-,-
O=C(NN=Cc1c(O)ccc2ccccc12)C1CC1,.,-,.,.,.,.
O=C(Nc1ccc(O)cc1)c1c(O)c2c([nH]c1=O)CCCC2,-,-,-,-,.,-
SMILES,697 NFkB inh,F508del corr,HIF act,Jurkat NFkB inh,Jurkat NFkB conf,697 NFkB conf
O=C(O)c1cccc(COc2ccccc2Cl)c1,67,-,-,82,78,43
CC(C)C(=O)Nc1ccc2nn(-c3ccc(F)cc3)nc2c1,-,.,-,-,-,-
O=C(NC1CCCCC1)c1ccc(-c2cccc([N+](=O)[O-])c2)o1,-,-,-,-,-,.
Cc1cc(C)c(C#N)c(SCc2nnc(-c3ccccc3[N+](=O)[O-])o2)n1,-,-,-,-,-,.
Cc1ccc(/C=N/Nc2ccc(Cl)c(C(=O)O)c2)s1,-,.,-,-,.,-
COc1cc(/C=N/O)ccc1OCc1ccc(Cl)cc1,-,-,-,-,-,.
O=S(=O)(N[C@@H]1CC[C@@H](CCn2cc(-c3ccccn3)nn2)O[C@@H]1CO)c1cccc(F)c1,.,-,.,.,.,.
O=C(Nc1cccc(C(=O)O)c1)Nc1ccc2c(c1)OCO2,71,-,-,88,69,69
